Results filed as inconclusive are left out. Entries that show only a call come without a potency. Activity calls are given as the source filed them. Unless noted, the call rests on the fitted dose curve; in most records, active means well fitted curve in the direction sought with a large enough effect; inconclusive means small, poorly fitted or top-dose-only effect, or another doubt; inactive means no such curve, though single readings can be large; an effect the other way counts as inactive or inconclusive.
Tests used:
[1] = qHTS profiling of the MIPE4 collection as inhibitors of Plasmodium falciparum (DD2) proliferation (Rep 2) (AID 743346; call rule not given here); conditions: P. falciparum Dd2 in erythrocytes, SYBR Green DNA, 72 h; at 28.5 µM unless noted
Summary of the method: (§1)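 Erythrocytes infected with P. falciparum (0.3% parasitemia, 2.5% hematocrit) incubated with compounds 72 h at 37 C, 5% CO2. Lysis with saponin/Triton buffer containing SYBR Green I, overnight at room temperature in the dark; DNA fluorescence (485/535 nm) normalised to 0.29 uM artemisinin and DMSO.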

[2] = qHTS profiling of the MIPE4 collection as inhibitors of Plasmodium falciparum (HB3) proliferation (AID 743347; call rule not given here); conditions: P. falciparum HB3 in erythrocytes, SYBR Green DNA, 72 h; at 28.5 µM unless noted
Summary of the method: as §1

[3] = High-throughput drug toxicity screening in the BPDCN cell line Gen2.2 (AID 1224824; call rule not given here;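 further: cells exposed to compounds for 48 h before reading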); conditions: Gen2.2 BPDCN cells; at 45.8 µM (top of the series) unless noted
Summary of the method: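 Readout is ATP luminescence from Gen2.2 cells after two days of drug exposure in serum-containing medium at 37 °C. Values express percent activity, with vehicle defining full signal and 9.2 uM bortezomib defining zero.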

[4] = High-throughput drug toxicity screening in the BPDCN cell line Cal-1 (AID 1224825; call rule not given here); conditions: Cal-1 BPDCN cell viability, qHTS; at 45.8 µM (top of the series) unless noted
Summary of the method: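 Cal-1 cells, 500 per well in phenol-red-free RPMI with 10% FBS, exposed to compounds for 48 hours at 37C, 5% CO2. Viability read by CellTiter-Glo luminescence; percent activity normalized to DMSO (100%) and 9.2 uM bortezomib final (0%).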

[5] = qHTS assay for measurement of the activity of small molecule inhibitors on Zika virus induced Caspase-3 activity in human iPSC derived neural progenitor cells (hNPCs) (AID 1224857); further: nearly all actives have a fitted effect of over 65% in size; further: potency means the concentration at half of the fitted maximal effect
Summary of the method: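 After overnight (16–20 h) culture at 350 cells/well, hNPCs get compound, then ZIKV 2 FFU/cell one hour later. Six hours on, Caspase-Glo 3/7 is added and luminescence measured.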

[6] = qHTS assay for measurement of the activity of small molecule inhibitors on Zika virus induced Caspase-3 activity in human astrocytoma cells (AID 1224859)
Summary of the method: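 Inhibition of Zika-induced caspase-3/7 activity: SNB-19 cells, 1 h compound pretreatment, ZIKV 2 FFU/cell for 6 h at 37 C, Caspase-Glo luminescence read-out.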

[7] = qHTS Screen of the MIPE 4.0 Collection Against Ewings Sarcoma (EW8) (AID 1259255); further: nearly all actives have a fitted effect of over 35% in size
Summary of the method: (§2)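 Log-phase cells in RPMI with 5% FBS attached for 4 h, then received compounds as a titration for 48 h at 37C, 5% CO2. Viability was read by CellTiter-Glo luminescence and normalized to DMSO and no-cell wells.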

[8] = P-glycoprotein substrates identified in KB-8-5-11 adenocarcinoma cell line, qHTS therapeutic library screen (AID 1346987); further: nearly all actives have a fitted effect of over 65% in size; further: potency means the concentration at half of the fitted maximal effect
Summary of the method: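 Steps: plate 500 KB-8-5-11 cells/well in DMEM + 10% FCS (colchicine removed); pin compounds in dose-response; incubate 72 h, 37 degree C, 5% CO2; add CellTiter-Glo, 5 min; read luminescence.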

[9] = Natriuretic polypeptide receptor (hNpr1) antagonism - Pilot counterscreen GloSensor control cell line (AID 1347045; calls by dose curve; further: potency means the concentration at half of the fitted maximal effect)
Summary of the method: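 Luminescence was read before and 20 min after adding 50 uM SNP, which stimulates soluble guanylyl cyclase. The HEK293 cells expressing the GloSensor cGMP sensor had been preloaded with 2% reagent for 2 h and treated with compound.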

[10] = qHTS assay to identify small molecule inhibitors of chordoma cells - UCH-1 (AID 1259355); further: nearly all actives have a fitted effect of over 55% in size
Summary of the method: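 Cells (800/well) were seeded and left overnight at 37 C, 5% CO2, then treated with drugs at 15 concentrations plus a combination mix of auranofin, camptothecin, doxorubicin, rubitecan and topotecan. Viability after 48hr was read by CellTiter-Glo luminescence.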

[11] = qHTS assay to identify small molecule inhibitors of chordoma cells - UCH-2 (AID 1259356)
[12] = qHTS Screen of the MIPE 4.0 Collection Against Ewings Sarcoma (TC32) (AID 1259256); further: potency means the concentration at half of the fitted maximal effect; nearly all actives have a fitted effect of over 45% in size
Summary of the method: as §2

[13] = Identifying Small Molecule Inhibitors of Pancreatic Cancer Stem Cells (SN12C, Adherent) (AID 1259358);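 further: cell survival measured after 48 h of compound exposure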
Summary of the method: (§3)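 Spheroids grown 14 days in stem cell media on hydrogel-coated nonadherent plates; 2D lines seeded directly. Compounds added after 4 h attachment, 48 h at 37C, 5% CO2; CellTiter-Glo luminescence normalized to DMSO (no inhibition) and no-cell wells (full inhibition).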

[14] = Identifying Small Molecule Inhibitors of Pancreatic Cancer Stem Cells (SN12C, Spheroid) (AID 1259360); conditions: Potency: SN12C spheroid viability
Summary of the method: (§4)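 After a 4 h attachment period, compounds were pinned into wells and cultures held 48 h under standard incubator conditions. Viability was then measured as CellTiter-Glo luminescence following 10 min at room temperature.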

[15] = Identifying Small Molecule Inhibitors of Pancreatic Cancer Stem Cells (Panc1, Adherent) (AID 1259362); conditions: Potency: viability;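 further: compound exposure lasted 48 h before the viability read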
Summary of the method: as §4

[16] = Identifying Small Molecule Inhibitors of Pancreatic Cancer Stem Cells (A278, Adherent) (AID 1259361); further: nearly all actives have a fitted effect of over 35% in size
Summary of the method: as §3

Row | SMILES | parasite growth, % of control (lower = inhibition) [1] [%] | growth, % of control [2] [%] | cell viability, % of control (lower = more cytotoxic) [3] [%] | viability (% of control) [4] [%] | Potency [5] | Potency [6] | Potency [7] | Potency [8] | Potency [9] | Potency [10] | Potency [11] | Potency [12] | Potency [13] | Potency [14] | Potency [15] | IC50 (viability decrease) [16]
1 | O=C1c2c(O)cc(O)cc2OC(c2ccc(O)c(O)c2)C1O (stereo unspecified) | 64.4 | 99.5 | 155 | 105 | inactive | inactive | inactive | inactive | inactive |  |  |  |  |  |  | 
2 | Cc1ncc([N+](=O)[O-])n1CC(C)O (stereo unspecified) | 94.8 | 99.2 | 120 | 98.4 | inactive | inactive | inactive | inactive |  | inactive | inactive |  |  |  |  | 
3 | Oc1ccc2ccccc2c1SSc1c(O)ccc2ccccc12 | 30.4 | 9.78 | 2.05 | 0.636 | 8.91 µM (active) | inactive |  | inactive |  |  |  | 23.5 µM (active) |  |  |  | 
4 | Cc1ccc(C(=O)c2cc(O)c(O)c([N+](=O)[O-])c2)cc1 | 82.4 | 92.8 | 52.4 | 73.3 | inactive | inactive |  |  |  |  |  |  |  |  |  | 
5 | O=C1c2ccccc2-c2n[nH]c3cccc1c23 | 87 | 85.2 | 84.7 | 3.95 | inactive | inactive |  | 18.4 µM (active) | inactive | inactive | inactive | 18.7 µM (active) |  |  |  | 
6 | Cc1ccc(NC(=O)c2ccc(CN3CCN(C)CC3)cc2)cc1Nc1nccc(-c2cccnc2)n1 | 24.1 | 4.5 | 308 | 81 | inactive | inactive |  | inactive |  | inactive | inactive |  | inactive | inactive | inactive | 
7 | O=C(O)c1cccc(-c2noc(-c3ccccc3F)n2)c1 | 41.6 | 99.8 | 41.1 | 93.8 | inactive | inactive |  |  |  | inactive | inactive |  |  |  |  | 
8 | N[C@@H](Cc1cc(I)c(Oc2cc(I)c(O)c(I)c2)c(I)c1)C(=O)O | 91.7 | 75.1 | 163 | 123 | inactive | inactive | inactive | inactive |  | inactive | inactive |  |  |  |  | 
9 | C=CCc1cc(OC)c(O)c(C(=O)NCCO)c1 |  |  | 134 | 128 | inactive | inactive | inactive | inactive |  | inactive | inactive |  |  |  |  | 
10 | Cc1c(OCC(F)(F)F)ccnc1CS(=O)c1nc2ccccc2[nH]1 (stereo unspecified) |  |  | 595 | 100 | inactive | inactive |  |  | inactive | inactive | inactive |  |  |  |  | 
11 | CC(=O)N1CCN(c2ccc(OC[C@H]3CO[C@](Cn4ccnc4)(c4ccc(Cl)cc4Cl)O3)cc2)CC1 |  | 6.71 | 64.7 | 22.2 | inactive | inactive |  |  | 18.5 µM (active) | inactive | inactive |  |  |  |  | 
12 | Cc1ccc(C)c(OCCCC(C)(C)C(=O)O)c1 | 8.19 | 3.44 | 120 | 51 | inactive | inactive |  | inactive |  | inactive | inactive |  |  |  |  | 
13 | N=C(N=C(N)N)N1CCOCC1 | 93.1 | 101 | 139 | 127 | inactive | inactive |  | inactive |  | inactive | inactive |  |  |  |  | 
14 | CCOC(=O)c1c(C)n(C)c2ccc(O)cc12 | 87.1 | 66.7 | 232 | 87.8 | inactive | inactive |  | inactive |  | inactive | inactive |  |  |  |  | 
15 | O=C(NCC1CCCCN1)c1cc(OCC(F)(F)F)ccc1OCC(F)(F)F (stereo unspecified) |  |  | 42.6 | 12.9 | inactive | inactive | inactive |  |  |  | inactive |  |  |  |  | 
16 | CCN(CCO)CCCC(C)Nc1ccnc2cc(Cl)ccc12 (stereo unspecified) | 15.4 | 49.8 | 86.1 | 8.28 | inactive | inactive |  | inactive |  | inactive | inactive | 23.5 µM (active) | inactive |  |  | inactive
17 | CN1CCC(=C2c3ccccc3CCc3sccc32)CC1 | 14.9 | 8.17 | 93.1 | 69 | inactive | inactive |  |  |  | inactive | inactive |  |  |  |  | 
18 | COc1cc(C(C)=O)ccc1OCCCN1CCC(c2noc3cc(F)ccc23)CC1 | 40.6 | 54.6 | 69.7 | 52.5 | inactive | inactive |  |  |  |  |  |  |  |  |  | 

— PubChem BioAssay (NCATS)
